# Screens: PubChem BioAssay, University of Kansas High Throughput Screening Laboratory
# Many of the other results were omitted from the sample, so hits are more common in it than they were.
# mHTT CaM bind: mHTT-calmodulin interaction abrogation; 3.6% of 190,000 active; inhibition, % at 15 µM; AlphaScreen His-mHTT/GST-CaM binding, luminescence;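 note: 0% = both proteins with DMSO and 100% = one protein alone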
# Pf apPOL block: Pf-apPOL DNA polymerase inhibition | Recombinant Pf-apPOL, molecular beacon fluorescence, 1.5 h | inhibition, % at 10 µM | 0.25% of 210,000 active | AID 1794808
# An asterisk follows results filed as active; . = no result shown; ! = not active in a repeat. Cut-off read from the data, not from the text of the source: active = inhibition above about 50%; inactive = the rest.
SMILES,mHTT CaM bind,Pf apPOL block
COc1cc(C2C=C(c3cccc(NC(C)=O)c3)Nc3ncnn32)cc(OC)c1OC (stereo not given),-3.0,60.7*
Cc1ccc(-c2n[nH]c3c2CN(C(=O)c2ccoc2)CC3)cc1,9.8,-9.3
CCn1cc2c3c(cccc31)CN(C(=O)c1ccco1)CC2,-7.6,-2.5
O=C(CCOc1ccccc1)Nc1ncc(S(=O)(=O)c2ccc([N+](=O)[O-])cc2)s1,-1.0,-1.0
COc1cc(NS(=O)(=O)c2ccc(N3C(=O)c4ccccc4C3=O)cc2)nc(OC)n1,-3.0,1.1
Cc1nn(-c2ccc(C(=O)N3CCN(c4cccc(Cl)c4)CC3)cc2)c2c1C(=O)CCC2,82.6*,-1.7
Clc1ccc(Cc2nc(-c3cccc(-c4ccn[nH]4)c3)no2)cc1,90.9*,2.2
Cc1[nH]c2ccccc2c1-c1csc(-c2ccncc2)n1,70.0*!,0.2
Cc1ccc(C2CC(c3cccs3)=NN2C(=O)CN(C)C(=O)C2CCC2)cc1 (stereo not given),50.8*,-2.0
CCN(CC)c1cc(C)c2cc(NC(=O)/C=C/c3ccc4c(c3)OCO4)ccc2n1,20.0,-8.1
CC(C)Oc1ccc(C(=O)Nc2c3c(nn2C(C)(C)C)CS(=O)C3)cc1 (stereo not given),2.0,-40.2
COc1ccc(C=Nc2ccc3ncccc3c2)cc1,31.0,-1.6
CC(=O)Nc1ccc(Nc2nc(-c3ccccc3)cs2)cc1,44.0,-2.1
Cn1c(Sc2cnn(-c3ccccc3)c(=O)c2Br)nnc1-c1ccccc1,2.7,-8.5
CN1CCN(c2ccc(C(=O)c3ccc(Cl)cc3)cc2[N+](=O)[O-])CC1,61.7*,-7.1
CCN1C(=O)C(O)(CC(=O)c2ccccc2OC)c2ccccc21 (stereo not given),0.5,1.4
CC(=O)Nc1cccc(N2CC(C(=O)Nc3ccc(F)cc3C)CC2=O)c1 (stereo not given),4.5,87.3*
O=C(CCC1CCCCC1)NCc1ccc2[nH]c3c(c2c1)CCCC3,98.4*,-6.8
Cc1ncn(CC(=O)Nc2ccccc2F)c(=O)c1C,-4.3,-4.2
O=[N+]([O-])c1cc(C(F)(F)F)ccc1Sc1ccccc1,55.0*,-4.4
CCCOC(=O)c1cc2cc(OC)ccc2oc1=O,-8.1,4.7
O=c1c2ccccc2c(=O)c2c1c(O)cc1oc3ccccc3[nH]c12,0.0,13.2
CCOC(=O)N1CCc2nn(CC(=O)Nc3ccc4c(c3)OCCO4)c(=O)cc2C1,23.8,-0.9
O=C(C1CCCN(c2cn[nH]c(=O)c2)C1)N1CCN(c2ccccc2F)CC1 (stereo not given),2.3,2.7
CCS(=O)(=O)N1CCN(c2nc(C)nc(C)c2Cc2ccc(Cl)cc2)CC1,53.2*,0.9
SMILES,mHTT CaM bind,Pf apPOL block
COc1ccccc1C(NC(C)=O)c1cc([N+](=O)[O-])c2cccnc2c1O (stereo not given),100.0*,-5.7
CC1CCN(S(=O)(=O)N2CCCC(C(=O)NCc3cccnc3)C2)CC1 (stereo not given),-10.0,-18.4
CC(C)CC(C(=O)O)N1C(=O)C(=Cc2ccco2)SC1=S (stereo not given),6.2,16.4
COc1ccc(-c2cc(C(=O)N3CCCC3c3cc(C)no3)no2)cc1OC (stereo not given),-8.6,0.2
COc1ccc(-c2[nH]n(-c3nc4ccccc4s3)c(=O)c2C=NCC2CCCO2)cc1 (stereo not given),45.0,-2.3
CNC(=O)N1CCCC(c2cccc(C(=O)N3CCN(c4ccccc4C)CC3)c2)C1 (stereo not given),38.6,-7.0
CC(=O)Nc1nc(CC(=O)O)cs1,-9.8,-3.3
O=C(Nc1ccccc1F)N1CCC2(CC1)Nc1ccccc1-n1cccc12,50.2*,-3.4
CC(=O)Nc1cc(C)nc2ccccc12,-5.2,-8.5
O=C(NCc1ccccc1F)C1CCN(c2cccc(Cl)c2)C1=O (stereo not given),3.9,-4.0
CSc1ccc(NC(=O)N2CCc3c(c(-c4nc(C)no4)nn3C)C2)cc1,36.1,-2.0
CCc1ccccc1NC(=O)N1CCN(c2cc(N3CCOCC3)ncn2)CC1,-14.0,-8.4
COc1ncc(-c2ccc(N3C(c4ccsc4)=Cc4ccc(F)cc4C3CC(=O)c3ccco3)cc2)cn1 (stereo not given),15.1,-6.2
Cc1ccc(C(=O)Nc2ccc3c(N4CCOCC4)ncnc3c2)cc1,6.2,-4.8
O=C(NC(Nc1ccccc1)C(Cl)(Cl)Cl)c1ccc([N+](=O)[O-])cc1 (stereo not given),31.0,-0.5
Cc1ccc(C(=O)Nc2ccc(S(=O)(=O)O)c3cc(S(=O)(=O)O)cc(S(=O)(=O)O)c23)cc1NC(=O)c1cccc(NC(=O)Nc2cccc(C(=O)Nc3cc(C(=O)Nc4ccc(S(=O)(=O)O)c5cc(S(=O)(=O)O)cc(S(=O)(=O)O)c45)ccc3C)c2)c1,.,53.4*
OC(C#CC1CC1)c1ccco1 (stereo not given),100.2*,-7.8
CN1CCN(c2nc(C(=O)NC3CCCC3)cs2)CC1,-5.4,-0.2
COc1cc(C(=O)Nc2sc3c(c2C(=O)O)CCC(C)C3)cc(OC)c1OC (stereo not given),2.6,-2.7
CCOc1ccc(NC2=CC(=NS(=O)(=O)c3ccccc3)c3ccccc3C2=O)cc1,66.0*,-5.1
O=C(Nc1ccc(-c2ccc(=O)[nH]n2)cc1)c1ccc(-n2cccn2)nn1,-14.5,2.0
CCc1ccccc1NC(=O)CN1CCC(c2nc(-c3ccncc3)no2)CC1,0.7,-5.0
COc1ccc(-c2cc(C(F)(F)F)n3nc(C(=O)O)c(Br)c3n2)cc1,65.0*,-0.7
COc1ccccc1CN1COc2ccc3c(c2C1)OC(=Cc1ccncc1)C3=O,100.3*,-20.8
COc1ccc(C2=NN(C(=O)CN3CCCCC3)C(c3ccccc3Cl)C2)cc1 (stereo not given),9.4,-0.8
SMILES,mHTT CaM bind,Pf apPOL block
Cn1cc(-c2noc(-c3cc(F)ccc3Cl)n2)ccc1=O,-4.7,2.2
CCOC(=O)N1CCc2c(sc(NC(=O)c3cc(C)on3)c2C(=O)OC)C1,-12.1,-2.0
O=C(Cn1ccc2ccccc21)N1CCC(COCc2ccccc2)CC1,58.0*,-15.9
O=C1NN(c2ccc(Cl)c(Cl)c2)C(=O)/C1=C/c1cc2c(cc1[N+](=O)[O-])OCO2,75.0*,-3.4
CCN1CCN(Cc2c(O)ccc3c(=O)c(Oc4cccc(C)c4)c(C(F)(F)F)oc23)CC1,24.0,6.8
CCCOc1ccc(/C=C2\C(=O)ON=C2C)cc1OCC,85.0*,1.4
Cc1cc(C)n(-c2nnc(C)c(=O)[nH]2)n1,89.6*,-2.3
COc1ccc(NS(=O)(=O)c2ccc(NS(C)(=O)=O)cc2)cc1,2.4,55.2*
O=C(NC1CC1)c1ccc(-n2cc(CNC(=O)C3CC3)cn2)cc1,-4.3,-1.5
COc1cc(/C=C/c2ccc3cccc(O)c3n2)c(Br)cc1O,48.0,-7.5
CCN1CCn2c(nc3cc(C(=O)Nc4ccc(F)c(C)c4)ccc32)C1=O,-11.9,3.5
O=C(Nc1ccc(-c2ccc([N+](=O)[O-])cc2)cc1)c1ccco1,2.0,-2.1
Cc1nc(C)c(C(=O)N2CCN(Cc3csc(-c4ccccc4)n3)CC2)s1,1.6,-3.3
Cc1scc2nc(C(=O)NCc3cccc(F)c3)nc(N3CCCC3)c12,64.8*,-9.3
CC12CCC(C(=O)N(c3ccccc3Br)C1=O)C2(C)C (stereo not given),-1.0,-4.5
Cc1ccc(-c2nc3ncccc3o2)cc1NC(=O)c1ccc(Cl)c([N+](=O)[O-])c1,3.0,2.3
COC(=O)c1ccc(NC(=O)C(=O)NCCc2c[nH]c3ccccc23)cc1,11.1,-2.7
COc1cc(/C=C2\C(=O)ON=C2C)cc(Br)c1OCc1ccccc1F,64.0*,-4.5
Cc1ccc2n1CCN(C(=O)NCc1ccccc1)C2C(C)C (stereo not given),2.1,-3.7
OCCN1CCN(C2C3CC4CC(C3)CC2C4)CC1 (stereo not given),1.2,61.5*
O=C(O)c1cc2c3c(c1)C1C=CCC1C(c1ccc(F)cc1)N3CC1CC=CC21 (stereo not given),96.0*,-1.8
Cc1cc(NC(=O)c2ccccc2[N+](=O)[O-])ccc1NC(=O)c1cc2ccccc2o1,40.9,7.5
Cc1cc(C)c2nc(C)cc(Nc3ccc(C(=O)O)cc3)c2c1,3.3,-14.0
Fc1ccc(CN2CCc3nc(N4CCN(c5ccccc5F)CC4)ncc3C2)cc1F,6.0,8.4
O=C(O)c1cccc2c1NC(c1ccc(Br)cc1)C1CC=CC21 (stereo not given),66.0*,-2.1
